# Experimental data: PubChem BioAssay AID2315 (National Center for Advancing Translational Sciences (NCATS), 2010)
# In all, about 290,000 compounds went through this assay and about 27,000 (9.3%) were called active. Many of the other results were omitted from the sample, so actives are more common in it than they were. Values without a mark were called inactive. Rule as the data show it: active = inhibition mostly above about 28% (no sharp cut-off); inactive = mostly below about 43%.
# Assay: A qHTS for Small Molecule Inhibitors of Shiga Toxin; also: 0% is about no effect
# Settings: Vero cells, Shiga toxin protein synthesis inhibition reporter; at 38.7 µM, stronger effect = higher value
row,SMILES,inhibition
1,CC(C)Cn1cnc2c1c(=O)n(CC(=O)NN)c(=O)n2Cc1ccccc1,-7.02%
2,Cc1cccc(NS(=O)(=O)c2ccc([N+](=O)[O-])cc2)n1,12.1%
3,Cc1ccc(NC(=O)c2ccc(CSc3ncnc4nc[nH]c34)cc2)c(C)c1,39%
4,CCOC(=O)c1ccc(NC(=O)Cn2nnc(-c3ccc(C)cc3)n2)cc1,-5.77%
5,COc1ccccc1C(=O)Oc1ccc(N2C(=O)CCC2=O)cc1,-6.4%
6,O=C(COc1cc2oc(=O)c3c(c2cc1Cl)CCC3)NCCCN1CCOCC1,-7.49%
7,Cc1cccc(N(Cc2ccccc2)C(=O)c2ccccc2F)c1,41.2%
8,Cc1cc(NC(=O)c2ccccc2C)no1,55.6% (active)
9,Nc1ccc(-c2nnc(-c3ccc(-c4ccccc4)cc3)o2)cc1,63.4% (active)
10,CN1CCN(c2ccc(NC(=O)c3ccc4c(c3)[nH]c(=O)n4Cc3ccc(F)cc3)cc2)CC1,-1.72%
11,CC(=O)Nc1ccc(NC(=O)c2sc3nc4c(c(-c5ccc(C)cc5)c3c2N)CCC4)cc1,-4.09%
12,Cc1c(OC(C)C(=O)N[C@@H](Cc2ccccc2)C(=O)O)ccc2c3c(c(=O)oc12)CCCC3 (some centres not stated),-5.08%
13,COc1ccc(OC)c(CNC(=O)CCc2nc(-c3cccs3)no2)c1,4.93%
14,Cc1ccccc1CSc1nnc(-c2cccnc2)n1N,47.7% (active)
15,CC(C)c1ccc(NC(=O)NC2CCCCC2)cc1,107% (active)
16,COCCOC(=O)c1[nH]c2c(c1C)C(=O)CC(c1ccc(OC)cc1)C2 (configuration not stated),13.2%
17,Cc1cc(OC(=O)c2ccccc2Cl)ccc1N1C(=O)CCC1=O,60.4% (active)
18,Nc1nnnn1/N=C/c1cccs1,-9.54%
19,Cn1c(=O)c2ccccc2n(CC(=O)Nc2ccc3c(c2)OCCO3)c1=O,-7.05%
20,Cc1sc2ncn(CC(=O)NCCCC(=O)N(C)Cc3ccccc3)c(=O)c2c1C,-9.55%
21,Cc1cccn2c(=O)c3cc(C(=O)NCCN4CCOCC4)c(=N)n(Cc4cccnc4)c3nc12,-22.4%
22,O=C(NCC(=O)N(c1ccccc1)C(C(=O)NCC1CCCO1)c1ccccc1)c1cccs1 (configuration not stated),-3.3%
23,Cc1ccc(-n2c(C)cc(C(=O)CN3C(=O)C(=O)N(C4CCCC4)C3=O)c2C)cc1,-11%
24,CN1/C(=C\C(=O)c2oc3ccccc3c2N)C(C)(C)c2ccccc21,14.5%

row,SMILES,inhibition
1,COc1cc(/C=C(\C#N)c2nc3ccccc3[nH]2)ccc1O,55.7% (active)
2,CCOC(=O)C1CCCN(S(=O)(=O)c2ccc(-n3cnnn3)c(C)c2)C1 (configuration not stated),-3%
3,CC1(C)C2CCC1(CS(=O)(=O)NCCc1c[nH]c3ccccc13)C(=O)C2 (configuration not stated),23.7%
4,Cc1ccc(C2CCN(C(=S)Nc3cccc(Cl)c3)C2)cc1 (configuration not stated),47.7% (active)
5,O=C(Nc1ccc(F)cc1)c1cc2c(s1)CCCC2,127% (active)
6,CCc1ccc(CNC(=O)C2CC(=O)N(CCc3ccc(C)cc3)C2)cc1 (configuration not stated),-9.66%
7,Cc1ccc2nc(S(=O)(=O)O)[nH]c2c1,-4.97%
8,C=CCn1c(SCC(=O)NCC2CCCO2)nc2sc(C)c(C)c2c1=O (configuration not stated),-9.53%
9,O=C(Nc1ccc(Cl)cc1)c1cccc(OC(=S)N2CCOCC2)c1,18%
10,CCOc1cc(CN2CCN(C(=O)CC(C)C)CC2)ccc1OC,21.9%
11,O=C(Nc1cccnc1)c1cc(Cl)ccc1Cl,-11.4%
12,Cc1ccc(NC(=O)CN(C)Cc2ccc(F)cc2)c([N+](=O)[O-])c1,19.4%
13,CC(C)(C)C1CCc2c(sc3nc(SCC(N)=O)nc(N)c23)C1 (configuration not stated),42.9% (active)
14,CC(C)(C)NC(=O)c1cc(NC(=O)c2ccco2)cc(NC(=O)c2ccco2)c1,24.3%
15,COCCNC(=O)COc1ccccc1C,-1.68%
16,COC(=O)c1c(NC(=O)c2cccs2)sc2c1CCCC2,35.1%
17,CCOC(=O)Cc1csc(NC(NC(=O)OCC)(C(F)(F)F)C(F)(F)F)n1,-12.7%
18,Cn1c(SCC(=O)c2cccs2)nnc1-c1ccco1,58.7% (active)
19,Oc1cccc2ccc(/C=C/c3ccc(Br)s3)nc12,112% (active)
20,Cc1cccc(N2CCN(c3ccc(C(N)=O)cc3[N+](=O)[O-])CC2)c1C,5.45%
21,CSc1ncc(C(=O)NCCCc2ccccc2)c(C)n1,28.3%
22,O=C(CSC(=S)N1CCOCC1)c1cc(Br)cc(Br)c1O,-11.8%
23,O=C(Nc1ccccc1Cl)NC1(C(=O)N2CCOCC2)CCCCC1,3.21%
